From the supplement of paper PMC3334620
In all, about 33,000 sequences were measured (“E-score (-0.5 to 0.5)”: median about -0.056, highest 2% from about 0.38 on). Shown is part of a subset that was picked to be rich in the highest values.

Molecular target: Stb4 (UniProt P50104)
Experiment: PBM E-score (8-mer binding enrichment) (E-score (-0.5 to 0.5)); higher = stronger / more preferred TF binding
Settings: protein concentration: 200 nM; construct: GST-DNA-binding domain
Summary of the method: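 Universal all-10-mer Agilent arrays, double-stranded by primer extension on fresh or once-stripped slides, were probed with about 100-200 nM GST-tagged yeast transcription factors made by PURExpress. Fluorescent anti-GST detected bound protein, and masliner normalised the scans. E-scores from the Universal PBM Analysis Suite were given to each ungapped eight-base word pooled with its reverse complement.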

UniProt P50104, sequence (P50104 whole entry): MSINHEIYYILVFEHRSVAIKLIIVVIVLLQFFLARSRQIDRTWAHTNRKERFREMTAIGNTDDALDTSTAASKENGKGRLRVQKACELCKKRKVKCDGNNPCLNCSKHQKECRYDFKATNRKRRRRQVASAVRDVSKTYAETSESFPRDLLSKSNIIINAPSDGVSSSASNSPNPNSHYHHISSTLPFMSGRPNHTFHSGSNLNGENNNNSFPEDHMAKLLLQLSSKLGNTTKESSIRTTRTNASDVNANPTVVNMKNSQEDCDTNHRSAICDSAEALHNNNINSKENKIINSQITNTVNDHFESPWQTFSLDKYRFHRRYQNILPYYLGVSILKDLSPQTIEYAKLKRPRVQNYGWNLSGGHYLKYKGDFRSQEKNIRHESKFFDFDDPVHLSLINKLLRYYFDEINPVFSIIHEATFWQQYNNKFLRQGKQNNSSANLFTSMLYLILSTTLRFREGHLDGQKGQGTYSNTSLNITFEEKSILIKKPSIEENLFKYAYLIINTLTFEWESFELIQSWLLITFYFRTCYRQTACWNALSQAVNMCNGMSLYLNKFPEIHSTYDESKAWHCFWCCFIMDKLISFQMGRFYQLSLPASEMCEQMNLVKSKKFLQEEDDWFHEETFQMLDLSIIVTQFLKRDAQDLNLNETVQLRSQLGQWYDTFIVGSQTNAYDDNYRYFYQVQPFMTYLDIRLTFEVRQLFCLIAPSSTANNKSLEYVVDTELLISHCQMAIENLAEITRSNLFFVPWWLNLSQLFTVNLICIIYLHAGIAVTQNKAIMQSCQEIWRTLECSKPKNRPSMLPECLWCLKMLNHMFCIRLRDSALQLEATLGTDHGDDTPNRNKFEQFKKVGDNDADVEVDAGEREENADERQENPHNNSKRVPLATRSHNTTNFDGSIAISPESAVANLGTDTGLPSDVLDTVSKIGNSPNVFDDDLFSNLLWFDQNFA

Sequence | PBM E-score
AGGCGAAT | -0.189
GATCCGTA | 0.351
CCGTCGTA | -0.0259
TCCCGAAA | 0.432
GGCCGAGA | 0.347
AGGGCCGA | 0.232
GTGAAAGA | 0.0652
TGCACTAA | -0.112
ATCACGAC | -0.123
CGCTGAAC | 0.00896
TCTAGAGA | -0.256
ATTCCGGC | 0.354
AGGATAGA | -0.107
TATGCCAA | -0.209
ACCCGAAG | 0.424
AAGATCCC | 0.126
GCGCCGCA | 0.0423
CGGATATC | 0.426
ATCGGACA | 0.196
CATTCCGC | 0.175
AACTAAGT | -0.0531
CCCGAGAC | 0.412
ACCATCCC | 0.0842
ACTTATCT | -0.211
GTATTATA | 0.0782

Sequence | PBM E-score
CCTATCCG | 0.391
ACTCGGAC | 0.327
ATCGGATG | 0.451
AGTCACAA | -0.173
AACCACAG | -0.177
AGCGACCC | 0.0831
CAATCCGG | 0.244
AAAGAGCT | -0.128
CAATTTAA | -0.105
GCGGGAGA | 0.227
CTCTACTC | -0.106
CGGGAATA | 0.417
ATGTAAAG | -0.162
GGACGGAA | 0.328
CTGGCTGC | -0.108
TAACTTCA | -0.143
GCCGGACC | 0.196
CTGAAACA | 0.0153
GTTCCGTA | 0.314
ACCCCATC | -0.109
CCGCTATA | 0.0382
AGTCTTCG | -0.008
CCTGGGTC | -0.126
CCTCTTAC | -0.274
CTCGACAC | -0.144

Sequence | PBM E-score
TAACCCGA | 0.385
CTCGGATC | 0.481
CTTTCGAA | -0.204
TGAGAGCA | -0.178
AACCCGAT | 0.285
GCGGAACA | 0.335
AAACCGAA | 0.259
AATTGAAG | -0.06
ACTACTTG | -0.195
ATACGAAT | -0.0803
CTTCGTCA | -0.177
ACTATACG | 0.00583
GGAGCCGA | 0.379
AATCCGCA | 0.157
ACCGAACA | 0.313
CACCCGGA | 0.358
TCGAAAAA | -0.00854
AATTTCCC | 0.142
ATCAACAC | -0.101
TTGCGAAA | 0.116
AAGGATAC | -0.152
GGGATAGA | -0.0799
AGATCGGG | 0.28
CGGAACAC | 0.367
CCCTCGCA | -0.0413

Sequence | PBM E-score
CTTTTCAC | -0.191
GCTCGGTA | 0.416
GCGAACAA | -0.0836
CACGAGGG | -0.0631
CCGGATGC | 0.396
TATTCGCA | -0.147
ACATCCGA | 0.486
ATAACCGC | 0.0841
CACGGATC | 0.35
AGTCGGAA | 0.451
AGGATAAG | -0.0142
CCTTAGTC | -0.155
CAGGAGCA | -0.163
CCGAAGTC | 0.417
CCGAGAAA | 0.451
GACCCCGA | 0.288
CCGATATC | 0.297
ACGCCAGG | -0.0466
CCCGGATA | 0.429
ATAGCCGA | 0.442
CATTCGGG | 0.343
ATTCATTC | 0.172
AGGATCAC | -0.249
GGCAAGTA | 0.0793
ATATCCGC | 0.389

Sequence | PBM E-score
GCGGGGGA | 0.0109
CGGGTAAA | 0.424
ACCATCCT | -0.249
AGAAGGAA | 0.0573
ATATTCGA | 0.0718
ATTCGCAG | -0.152
CGTCGGCA | 0.38
CAATCTGA | -0.0386
CTAACCGC | 0.0169
ATATCCTC | -0.03
CGGAAGTC | 0.414
GTCAGGAC | -0.21
ATAGCTTA | -0.106
AGAATGGC | -0.0824
AACGGATC | 0.306
CAATTTCG | 0.0914
TACGAAAA | -0.0536
ACTGAGTC | -0.0516
CCCGAAGA | 0.403
GCGGAACC | 0.284
GCTCGTGA | -0.108
CAAAATGC | -0.121
CCCCGGGA | 0.307
CTCATCTA | -0.116
CCGAAAAG | 0.384

Sequence | PBM E-score
ATTTCGGC | 0.371
AAACTCGT | -0.228
AGTCTAAC | -0.163
GACAAGTA | -0.0988
ACCTCGGG | 0.421
AAGCAAAC | -0.0582
GGGTCCGA | 0.344
ATATCGGA | 0.383
ACGGCAAA | 0.243
TACACTGA | -0.0306
AACCCGCA | 0.156
TGTCGTAA | -0.215
GGGAAGTA | 0.184
GCGAAATA | 0.0947
AACTTCCG | 0.451
GCTCGGCA | 0.443
CCGAAAGG | 0.363
AATTAAAT | -0.0575
GACCTGCC | 0.0159
AGCTGGAT | -0.0862
ACGAACAA | 0.079
AGGCTGGG | -0.236
ACAACGGC | 0.108
CTCTCGGC | 0.397
ACGAAGGC | -0.0627

Sequence | PBM E-score
CCTCGGCC | 0.313
TGCCGACA | 0.359
ACCACATG | -0.182
CCTTCGAA | -0.117
GCGAGCCC | -0.0138
CATCCCGA | 0.401
AACCGAAA | 0.372
CTCCGCGC | 0.168
AATACCCA | -0.00809
ACTTGGTA | -0.265
ACTGCCCG | 0.123
GAATCCTA | 0.00817
CGAAATGC | 0.124
ACAACCTC | -0.114
CCCTCTAA | -0.182
ATTTCGGG | 0.39
AGTTCATC | -0.107
AAGAGGTG | -0.0351
CAATAGGC | -0.0832
GCGGTAAA | 0.188
CCGAATCC | 0.427
CTCGGATA | 0.49
